PubChem BioAssay

Assays:
[1] = tested on: Botulinum neurotoxin type F light chain protease (Clostridium botulinum); test: Clostridium botulinum type F light chain protease inhibitors, microsphere substrate cleavage, validation (AID 588459); conditions: multiplex microsphere protease substrate cleavage assay, flow cytometry; at 10 µM; stronger effect = higher value
[2] = biological target: Botulinum neurotoxin type A (Clostridium botulinum) (UniProt P0DPI0); test: BoNT/A light chain protease inhibitors, biochemical, multiplex microsphere flow cytometry, validation set (AID 588460); conditions: at 10 µM, stronger effect = higher value
Botulinum neurotoxin type A (Clostridium botulinum), sequence (P0DPI0 whole entry, looked up): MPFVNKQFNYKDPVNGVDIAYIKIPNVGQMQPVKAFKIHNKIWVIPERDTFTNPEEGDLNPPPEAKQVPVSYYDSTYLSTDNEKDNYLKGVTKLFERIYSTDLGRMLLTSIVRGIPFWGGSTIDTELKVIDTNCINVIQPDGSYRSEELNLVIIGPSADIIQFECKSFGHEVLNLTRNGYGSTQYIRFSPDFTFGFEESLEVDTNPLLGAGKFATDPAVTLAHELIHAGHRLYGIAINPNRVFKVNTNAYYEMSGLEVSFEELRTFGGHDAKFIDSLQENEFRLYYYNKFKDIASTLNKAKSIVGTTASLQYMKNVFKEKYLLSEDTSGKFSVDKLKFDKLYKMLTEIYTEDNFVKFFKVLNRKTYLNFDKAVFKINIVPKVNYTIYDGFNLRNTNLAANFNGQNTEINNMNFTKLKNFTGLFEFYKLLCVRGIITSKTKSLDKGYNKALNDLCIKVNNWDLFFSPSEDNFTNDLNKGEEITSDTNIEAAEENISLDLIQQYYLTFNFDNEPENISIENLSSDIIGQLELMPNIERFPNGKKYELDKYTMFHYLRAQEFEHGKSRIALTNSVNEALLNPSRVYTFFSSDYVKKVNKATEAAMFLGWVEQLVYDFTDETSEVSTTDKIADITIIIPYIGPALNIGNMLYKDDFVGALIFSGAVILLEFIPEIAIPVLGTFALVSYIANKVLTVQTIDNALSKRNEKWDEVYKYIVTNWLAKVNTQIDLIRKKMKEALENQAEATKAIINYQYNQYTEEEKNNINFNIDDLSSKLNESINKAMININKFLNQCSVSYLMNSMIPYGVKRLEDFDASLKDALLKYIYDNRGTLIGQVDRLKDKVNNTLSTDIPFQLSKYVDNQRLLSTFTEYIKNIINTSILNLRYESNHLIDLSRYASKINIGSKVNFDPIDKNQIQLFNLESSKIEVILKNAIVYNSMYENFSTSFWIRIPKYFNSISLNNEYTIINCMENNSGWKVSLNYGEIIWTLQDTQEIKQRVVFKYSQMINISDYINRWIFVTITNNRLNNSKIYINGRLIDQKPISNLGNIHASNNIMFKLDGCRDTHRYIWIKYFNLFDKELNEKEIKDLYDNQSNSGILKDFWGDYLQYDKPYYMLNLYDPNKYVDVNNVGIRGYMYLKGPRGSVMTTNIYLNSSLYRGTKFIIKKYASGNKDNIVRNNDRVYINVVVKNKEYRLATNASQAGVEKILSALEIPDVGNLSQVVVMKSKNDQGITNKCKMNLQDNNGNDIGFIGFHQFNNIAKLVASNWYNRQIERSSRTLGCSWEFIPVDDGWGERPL

[3] = biological target: Lethal factor (Bacillus anthracis) (UniProt P15917); test: Bacillus anthracis lethal factor inhibition, microsphere flow cytometry protease assay, validation at 10 µM (AID 588461); conditions: multiplex microsphere protease cleavage assay, stronger effect = higher value
Lethal factor (Bacillus anthracis), sequence (P15917 whole entry, looked up): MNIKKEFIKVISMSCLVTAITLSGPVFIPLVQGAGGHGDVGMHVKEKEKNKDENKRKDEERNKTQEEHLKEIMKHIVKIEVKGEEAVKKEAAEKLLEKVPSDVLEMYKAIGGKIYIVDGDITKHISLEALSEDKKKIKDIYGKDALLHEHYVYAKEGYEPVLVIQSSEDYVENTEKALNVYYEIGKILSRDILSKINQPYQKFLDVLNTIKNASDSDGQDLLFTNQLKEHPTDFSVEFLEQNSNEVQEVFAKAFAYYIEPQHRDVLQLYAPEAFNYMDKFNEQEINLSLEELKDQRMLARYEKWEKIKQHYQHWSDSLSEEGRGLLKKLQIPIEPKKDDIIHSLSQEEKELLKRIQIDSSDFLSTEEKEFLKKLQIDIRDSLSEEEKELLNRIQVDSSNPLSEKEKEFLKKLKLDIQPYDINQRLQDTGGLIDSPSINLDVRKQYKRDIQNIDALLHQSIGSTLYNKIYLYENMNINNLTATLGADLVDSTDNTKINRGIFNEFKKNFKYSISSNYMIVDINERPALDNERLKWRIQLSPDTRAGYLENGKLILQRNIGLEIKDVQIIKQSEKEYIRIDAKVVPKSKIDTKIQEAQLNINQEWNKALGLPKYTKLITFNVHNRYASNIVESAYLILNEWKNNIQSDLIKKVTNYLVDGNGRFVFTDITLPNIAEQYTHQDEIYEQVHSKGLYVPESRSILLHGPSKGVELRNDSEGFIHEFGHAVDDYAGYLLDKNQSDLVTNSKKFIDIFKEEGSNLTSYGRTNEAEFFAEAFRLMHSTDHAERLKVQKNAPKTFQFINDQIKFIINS

Measured: inhibition

COc1ccc(CN2CCC(=O)NC2=O)cc1
inactive: [1] -2.3% | [2] -0.1% | [3] -3.5%

CC(C)=CCC(C)(C)/C=N/NC(N)=O
inactive: [1] 1.8% | [2] 0.6% | [3] 10.3%

Fc1ccc(-c2cc(-c3ccccc3)nc(-n3cccn3)n2)cc1
inactive: [1] -6.3% | [2] -0.2% | [3] 2.3%

Cc1cc(-c2ccccc2)nnc1NCCN1CCOCC1
inactive: [1] -0.7% | [2] -0.4% | [3] -2.3%

Cc1ccc(S(=O)(=O)N[C@@H](C)C(=O)N2CCC(C(=O)N3CCC[C@H]3C(=O)O)CC2)cc1
inactive: [1] 1.9% | [2] 1% | [3] -1.7%

c1ccc2c3c(c(CN4CCCCC4)cc2c1)COC3
inactive: [1] 5.7% | [2] -1% | [3] 0.6%

O=c1[nH]cnc2c1ncn2[C@@H]1O[C@H](CO)[C@@H](O)[C@H]1O
inactive: [1] 1.2% | [2] 0.1% | [3] -8%

O=C1c2ccccc2C(=O)N1/N=C/c1ccc(Oc2ccc([N+](=O)[O-])cn2)cc1
inactive: [1] 0.2% | [2] 0.8% | [3] -1.7%

O=C1OC(c2ccccc2)=C/C1=C/c1cccs1
inactive: [1] 6.4% | [2] 1.5% | [3] 0.7%

COCCn1c(/C=C/c2ccccc2)nc2ccccc21
inactive: [1] -1.2% | [2] 0% | [3] -3.4%

COc1ccc(C(=O)NCC2OCCc3ccccc32)cc1 (configuration not stated)
inactive: [1] -0.4% | [2] -0.3% | [3] -8.6%

CC(=O)N[C@@H](CS)C(=O)O
inactive: [1] 5.5% | [2] -0.8% | [3] 2.4%

C=CCNC(=S)N1CCc2c([nH]c3ccccc23)C1C (configuration not stated)
inactive: [1] 1.4% | [2] 0.4% | [3] 0.1%

O=C(NCc1ccc(N2CCCC2=O)cc1)c1cccc(Cl)c1
inactive: [1] -4.5% | [2] -2.2% | [3] 1%

O=C(O)CCn1c(=S)n(CCC(=O)O)c2ccccc21
inactive: [1] 2.7% | [2] 0.3% | [3] 3.1%

CC(=O)OCC(OC(C)=O)C(OC(C)=O)C(OC(C)=O)C(=O)Nc1cccc(C)c1 (configuration not stated)
inactive: [1] 3.7% | [2] 1.2% | [3] 3.1%

Cc1ccc(CSCC(=O)NCCCN2CCOCC2)cc1
inactive: [1] 1.4% | [2] -1.7% | [3] 3.8%

COCCN(CCOC)Cc1c(C)[nH]c2c(C)c(C)ccc2c1=O
inactive: [1] 3.4% | [2] -0.6% | [3] -0.3%

CCN(CC)CCNC(=O)c1cc(S(C)(=O)=O)ccc1OC
inactive: [1] 2.7% | [2] 1.8% | [3] 4.7%

O=C(Cc1ccccc1[N+](=O)[O-])NCc1ccncc1
inactive: [1] -3.6% | [2] 0.9% | [3] -5.4%

CC1=C(/C=C/C(C)=C/C=C/C(C)=C/C(=O)O)C(C)(C)CCC1
inactive: [1] 0.8% | [2] -0.1% | [3] 0.4%

CCCCNC(=O)NS(=O)(=O)c1ccc(C)cc1
inactive: [1] 1.1% | [2] 1.1% | [3] 1%

Cc1cc(C)nc(NS(=O)(=O)c2ccc(N)cc2)n1
inactive: [1] 1.3% | [2] 2.1% | [3] 3.4%

COc1ccc2c(CC(=O)NCC3CCC(C(=O)O)CC3)cc(=O)oc2c1 (configuration not stated)
inactive: [1] 1% | [2] -0.1% | [3] 3.6%

COCCc1ccc(OCC(O)CNC(C)C)cc1 (configuration not stated)
inactive: [1] -1.4% | [2] -1.4% | [3] -2.9%

CCN(CC)C(=O)c1sc(NC(=O)c2c(OC)cccc2OC)c(C#N)c1C
inactive: [1] 6% | [2] 2.1% | [3] 3.6%

CC(C)(Sc1cc(C(C)(C)C)c(O)c(C(C)(C)C)c1)Sc1cc(C(C)(C)C)c(O)c(C(C)(C)C)c1
inactive: [1] 0% | [2] -2.2% | [3] -7.4%

O=P(O)(O)CP(=O)(O)O
inactive: [1] -9% | [2] -3% | [3] -3.7%

Cc1cccc(NC(=O)c2cc3ccccc3o2)c1
inactive: [1] 1.3% | [2] -0.4% | [3] -2.2%
